Laboratory results from PubChem BioAssay (NCI).
About 83,000 compounds went through this panel and 20% of them were active in at least one assay; those are over-represented in the sample as a whole.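 Assay: single dose, 48 h. Readout: percent growth (0 = no net growth; negative = cell death). Active: <10.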 Active and inactive are the calls of the source.

Tests used:
Assay in all cases: NCI-60 one-dose screen, 48 h (100 = growth as untreated, 0 = no growth, -100 = all killed)
Details in all cases: 10 µM unless noted
T-47D breast = tested on: T-47D breast
MDA-MB-435 melanoma = tested on: MDA-MB-435 melanoma
SW-620 colon = tested on: SW-620 colon
MCF7 breast = tested on: MCF7 breast
HCT-116 colon = tested on: HCT-116 colon
HCC-2998 colon = tested on: HCC-2998 colon
KM12 colon = tested on: KM12 colon
BT-549 breast = tested on: BT-549 breast

Measured: growth

C#Cc1cccc(NC(=O)c2ccc(NC(=O)CCl)cc2)c1
inactive: T-47D breast 19.1% [8.25 µM] | HCC-2998 colon 92.8% [8.25 µM] | KM12 colon 37.9% [8.25 µM]
active: MDA-MB-435 melanoma -4.26% [8.25 µM] | SW-620 colon -75.5% [8.25 µM] | MCF7 breast 4.22% [8.25 µM] | HCT-116 colon -30.3% [8.25 µM]

Cc1ccc(CCC(=O)Nc2ncc(Cc3cc(Cl)ccc3Cl)s2)o1
active: MDA-MB-435 melanoma -36.8% | HCT-116 colon 9.11% | HCC-2998 colon 8.63%
inactive: T-47D breast 54.3% | SW-620 colon 20.8% | MCF7 breast 13% | KM12 colon 14.9%

N#Cc1nc(C#N)c(Sc2ccccc2)c(Sc2ccccc2)c1Sc1ccccc1
active: T-47D breast -71.7% | MDA-MB-435 melanoma -14.2% | SW-620 colon -67.2% | MCF7 breast -72.1% | HCT-116 colon -30.7% | HCC-2998 colon -85.4% | KM12 colon -85.2%

COc1ccc2nc(NNC(=O)c3cnccn3)c3cccn3c2c1
inactive: MDA-MB-435 melanoma 13.5% | HCC-2998 colon 37.4%
active: T-47D breast 0.223% | SW-620 colon 0.919% | MCF7 breast -31.6% | HCT-116 colon -26.5% | KM12 colon 4.7%

CCCCCCN(CCCCCC)c1ccc(/C=C2/SC(=O)N(c3nc(N4CCCC4)nc(N4CCCC4)n3)C2=O)c(C)c1
inactive: T-47D breast 63.6% | BT-549 breast 88.1% | SW-620 colon 73.2% | MCF7 breast 54.8% | HCC-2998 colon 41.7% | KM12 colon 52.9%

NS(=O)(=O)c1ccc(-n2nc(C(=O)N/N=C\c3ccc(F)cc3)cc2-c2ccc(Cl)cc2)cc1
inactive: T-47D breast 79.5% | MDA-MB-435 melanoma 94.3% | SW-620 colon 95.8% | MCF7 breast 81.3% | HCT-116 colon 98% | HCC-2998 colon 98% | KM12 colon 96.9%

Cc1cc(NCc2cc(Nc3ccnc4cc(Cl)ccc34)ccc2F)nc(N2CCOCC2)n1
inactive: SW-620 colon 32.5% | HCC-2998 colon 55.8% | KM12 colon 44%
active: T-47D breast -54.8% | MDA-MB-435 melanoma -18.4% | MCF7 breast 6.18% | HCT-116 colon 2.23%

COc1cc(/C=C/C(=O)c2c(C)nc3ccccc3c2C)ccc1OCCCN1CCN(C(=O)c2ccco2)CC1
inactive: T-47D breast 67.7% | BT-549 breast 86.3% | SW-620 colon 68.3% | MCF7 breast 75.4% | HCT-116 colon 76.6% | HCC-2998 colon 46.5% | KM12 colon 98%

COc1cccc(-c2nn(-c3ccccc3)cc2-c2ccnc(NCCNC(=O)Nc3ccccc3)c2)c1
inactive: T-47D breast 20.3% | BT-549 breast 30.2% | SW-620 colon 71.9% | MCF7 breast 56.6% | HCT-116 colon 35.3% | HCC-2998 colon 39.1% | KM12 colon 37.6%

CCN1CCN(c2nc(C)cc(NCc3cc(Nc4ccnc5cc(Cl)ccc45)ccc3F)n2)CC1
active: T-47D breast -24.3% | MCF7 breast 1.98% | HCT-116 colon 2.33% | HCC-2998 colon -34.9%
inactive: BT-549 breast 36.1% | SW-620 colon 11.5% | KM12 colon 26.9%

N#Cc1c(N2CCNCC2)nc2sc3cc(Cl)c(Cl)cc3n2c1=N
inactive: T-47D breast 89.5% | MDA-MB-435 melanoma 113% | SW-620 colon 99% | MCF7 breast 75.2% | HCT-116 colon 97.1% | HCC-2998 colon 118% | KM12 colon 115%

Cc1ccc(-n2c(-c3ccccc3)c(-c3ccccc3)c3c(SCC(=O)n4[nH]c(N)cc4=O)ncnc32)cc1
inactive: T-47D breast 76.6% | BT-549 breast 99% | SW-620 colon 90.3% | MCF7 breast 86.7% | HCT-116 colon 78.2% | HCC-2998 colon 113% | KM12 colon 98.1%

CSc1n(Cc2ccc3ccccc3c2)c(C)c[n+]1Cc1ccc2ccccc2c1
active: T-47D breast 0.45% | MDA-MB-435 melanoma -66.2% | SW-620 colon 0.772% | MCF7 breast -62.8% | HCT-116 colon -0.907% | HCC-2998 colon -91.1% | KM12 colon -82.5%

Cc1cc(NCc2cc(Nc3ccnc4cc(Cl)ccc34)ccc2F)nc(N2CCN(c3ccccc3)CC2)n1
active: HCT-116 colon 1.74%
inactive: T-47D breast 24.5% | BT-549 breast 70.1% | SW-620 colon 46.1% | MCF7 breast 23.9% | HCC-2998 colon 28.2% | KM12 colon 69.2%

CCCCn1c(=O)c2c(nc3n2CCCN3CCc2ccc(OCC(=O)NCCN(CC)CC)cc2)n(CCCC)c1=O
inactive: T-47D breast 53.6% | MDA-MB-435 melanoma 63.6% | SW-620 colon 79.2% | MCF7 breast 36.6% | HCT-116 colon 36.4% | HCC-2998 colon 56.8% | KM12 colon 77.5%

Fc1cnc(NC2CC2)nc1-c1cnc2ccc(N3CCOCC3)cn12
active: T-47D breast 7.29% | BT-549 breast -5.41% | SW-620 colon 5.59% | MCF7 breast 2.32% | HCT-116 colon 3.97% | HCC-2998 colon 1.18% | KM12 colon -2.57%

COC(=O)c1c2c(c[n+]([O-])c1C)C(=O)C=CC2=O
active: T-47D breast -11.9% | MDA-MB-435 melanoma -81.8% | SW-620 colon 0.106% | MCF7 breast -62% | HCT-116 colon -9.77%
inactive: HCC-2998 colon 88.1% | KM12 colon 98.7%

COCCc1ccc(OCC(O)CNC(C)C)cc1 (centres undefined)
inactive: T-47D breast 102% | MDA-MB-435 melanoma 97.4% | SW-620 colon 105% | MCF7 breast 101% | HCT-116 colon 101% | HCC-2998 colon 102% | KM12 colon 105%

COc1cccc(-c2nn(-c3ccccc3)cc2-c2ccnc(NCCNC(=O)Nc3cccc(C(F)(F)F)c3)c2)c1
inactive: BT-549 breast 26.1% | SW-620 colon 39% | MCF7 breast 15.3% | HCT-116 colon 10.5%
active: T-47D breast 0.52% | HCC-2998 colon -47% | KM12 colon 2.54%

O=c1c2c3c(sc2nc(N/N=C/c2ccc(Br)cc2)n1Cc1ccccc1)CCCC3
inactive: T-47D breast 87.5% | BT-549 breast 93.6% | SW-620 colon 83.8% | MCF7 breast 58.3% | HCT-116 colon 67.4% | HCC-2998 colon 37.3% | KM12 colon 81.9%

O=C(Nc1ccc(Nc2ccncc2)cc1)c1ccc(C(=O)Nc2ccc(Nc3ccncc3)cc2)cc1
inactive: T-47D breast 33.8% | MDA-MB-435 melanoma 48.8% | SW-620 colon 42.2% | MCF7 breast 26.8% | HCT-116 colon 32.7% | HCC-2998 colon 87% | KM12 colon 47.4%

Cc1ccc(NCCN(C)C)c2c(=O)c3ccccc3sc12
inactive: T-47D breast 22.3% | MDA-MB-435 melanoma 13.2% | HCT-116 colon 10.2% | KM12 colon 23.3%
active: SW-620 colon 8.96% | MCF7 breast 0.259% | HCC-2998 colon -16.2%

Cc1ccc(-c2cc3c(cc2O)C2CCCCC2(N2CCOCC2)O3)cc1 (centres undefined)
inactive: T-47D breast 85% | BT-549 breast 95.4% | SW-620 colon 117% | MCF7 breast 88.5% | HCT-116 colon 97.3% | HCC-2998 colon 106% | KM12 colon 109%

COc1ccc(C2C(c3nn[nH]n3)=C(N)Oc3c2ccc2ccccc32)cc1 (centres undefined)
inactive: T-47D breast 64.4% | BT-549 breast 72% | SW-620 colon 29.3% | MCF7 breast 33.1% | HCT-116 colon 55.7% | HCC-2998 colon 97.7% | KM12 colon 50.2%

CCN(CC)CCCC(C)Nc1c2ccc(Cl)cc2nc2ccc(O)cc12 (centres undefined)
inactive: T-47D breast 49.7% | MDA-MB-435 melanoma 27% | SW-620 colon 24.5% | HCT-116 colon 14.8% | HCC-2998 colon 25.4% | KM12 colon 30.4%
active: MCF7 breast 6.22%
